# Compound activity: PubChem BioAssay, several laboratories
# A selection: hits, their analogues and other compounds. The true share with any hit is near 4.9%.
# Beta cell apopt: inhibitors of cytokine-induced beta cell apoptosis, primary screen, luminescence | INS-1E cytokine-induced death, ATP luminescence, 48 h; percent of positive-control rescue, neutral wells zero | protection from apoptosis, % (concentration not given with the values) | 300,000 compounds, 0.8% hits | AID 435005, 2010;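 active = Every replicate reaches about 75%, or at least half do and their mean reaches it too, limit read from the data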;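 also: 0% = cytokine-treated negative control wells and 100% = positive control rescue; higher means more ATP so stronger rescue from cytokine killing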
# Mdm2-MdmX inh: inhibitors of human Mdm2-MdmX association, primary screen, cell-based, luminescence, split luciferase, SaOS-2, uHTS; inhibition, % at 8 µM; Protein Mdm4 (Homo sapiens) + E3 ubiquitin-protein ligase Mdm2 (Homo sapiens), …; 330,000 compounds, 3% hits; SaOS-2 split-luciferase Mdm2/MdmX complementation;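 active = inhibition of at least 50% at 8 µM in the primary screen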
# PP1 counter: PP1-alpha phosphatase inhibitors, primary screen, counter-screen for PP5 inhibitor project, biochemical, fluorescence, OMFP substrate, single point. purified PP1alpha. AID 2235, 2010. Serine/threonine-protein phosphatase PP1-alpha catalytic subunit (Homo sapiens), P62136. 320,000 compounds, 0.9% hits. inhibition, % at 6.7 µM;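 active = inhibition above the mean inhibition of all tested compounds plus 3 SD, computed separately for each screening campaign, cut at about 15% in these data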
# CSC inhib: cancer stem cell viability inhibitors, primary screen, luminescence; 300,000 compounds, 1.1% hits; AID 2717, 2010; inhibition, % at 7.5 µM; cancer stem cell-like cells viability; in the data active = inhibition above about 75%; tested in HMLE shEcad cells
# Calb FLC: C. albicans growth inhibition with fluconazole, primary screen, CaCi-2 strain, Alamar Blue fluorescence | growth inhibition, % (test concentration not listed) | C. albicans CaCi-2 (fluconazole-resistant clinical isolate) + fluconazole, 48 h | AID 1979, 2009 | 300,000 compounds, 0.57% hits;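 active = growth inhibition above about 58% in most replicates, limit read from the data, passing the limit was not always enough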;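 also: all wells also contain fluconazole at 8 µg/ml as a sub-toxic cotreatment; 0% = median of DMSO wells and 100% = median of geldanamycin control wells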
# PP5 inh: PP5 phosphatase inhibitors, primary screen, biochemical, fluorescence; Serine/threonine-protein phosphatase 5 (Homo sapiens), P53041; purified PP5c, OMFP substrate fluorescence; inhibition, % at 6.7 µM; 320,000 compounds, 0.18% hits; AID 1987, 2009;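 active = inhibition above the campaign's mean inhibition across all tested compounds plus 3 SD, cut at about 9.5% in these data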;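 also: 0% = DMSO only and 100% = 100 µM cantharidin control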
# Mdm2-MdmX conf: Mdm2-MdmX complex disruptors, retested hits, confirmation, luminescence, single concentration; shares compounds with Mdm2-MdmX inh; Mdm2-MdmX binding, luminescent assay; inhibition, % at 8 µM; 10,000 compounds, 55% hits; in the data active = inhibition above about 40%
# FLuc counter: full-length luciferase signal inhibition, confirmation, counter-screen for Mdm2/MdmX interaction inhibitor project, cell-based, single concentration, SaOS-2 | shares compounds with Mdm2-MdmX inh | SaOS-2 full-length luciferase counterscreen, luminescence | inhibition, % at 8 µM | 6,200 compounds, 77% hits;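 active = mean inhibition at 8 µM reaching about 37%, which flags the compound as non-specific, limit read from the data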;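 also: p53-null SaOS-2 cells with luciferase driven by a doxycycline-inducible promoter; compound on cells about two nights before reading with doxycycline added after day one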
# Numbers without * were called inactive; / = not tested or not shown.
SMILES,Beta cell apopt,Mdm2-MdmX inh,PP1 counter,CSC inhib,Calb FLC,PP5 inh,Mdm2-MdmX conf,FLuc counter
O=C(NCCS(=O)(=O)N1CCN(c2cccc(Cl)c2)CC1)c1ccc2c(c1)OCO2,/,28,-5,6,-2,2,/,/
CC1N(C)c2cc(NC(=O)c3cccs3)c(P(=O)(Nc3ccc([N+](=O)[O-])cc3)N3CCOCC3)cc2C1(C)C (stereo not drawn),24,44,-5,6,74,4,/,/
Cc1cccc(OCc2nnc(SC(C)C(=O)Nc3ccc(N4CCOCC4)cc3)o2)c1 (stereo not drawn),-7,11,/,/,/,/,/,/
COc1ccccc1OCCn1cc(/C=N/n2cnnc2)c2ccccc21,-3,1,1,11,1,2,/,/
CCC(C)NC(=O)c1cc(-c2cccs2)nc2ccccc12 (stereo not drawn),2,-29,2,-6,-12,-1,/,/
Cc1ccc(CS(=O)(=O)c2ncc(Cl)c(C(=O)Nc3ccc(OC(F)F)cc3)n2)cc1,41,91*,4,105*,-2,-1,86*,54*
CC(C)=CCC/C(C)=C/CC(C)(C)CNCCN1CCNCC1,7,88*,-1,65,-23,-1,30,/
Cc1ccc(CCC(=O)Nc2ccc([N+](=O)[O-])cc2)o1,/,14,-2,-10,-28,1,/,/
O=C(Cc1csc(Nc2nc(=S)[nH]c3ccccc23)n1)N1CCN(c2cccc(C(F)(F)F)c2)CC1,-3,69*,-3,70,7,-2,15,/
Fc1ccc(Oc2nc(-c3ccccc3)nnc2C(F)(F)F)cc1,0,-10,-4,18,-1,0,/,/
O=C(Oc1coc(CSc2nnc(NC(=O)C3CC3)s2)cc1=O)c1c(F)cccc1F,-10,-18,-1,27,-11,-3,/,/
C/C=C/c1cc(CN2CCN(c3ccc(OC)cc3)CC2)c(O)c(OC)c1,4,17,-3,3,9,-1,/,/
CC(=O)N1CCN(c2ccc(NC(=O)c3ccc(F)cc3)cc2)CC1,-6,12,/,-9,5,/,/,/
CN(Cc1nc2ccccc2c(=O)[nH]1)C(=O)c1cccc(S(=O)(=O)N2CCc3ccccc32)c1,6,81*,/,24,/,/,55*,68*
Cc1ccc(C)c(NC(=O)CS(=O)(=O)c2cccc3nsnc23)c1,-8,-14,-3,2,6,-2,/,/
CCOC(=O)C1=C(C)N=c2s/c(=C/c3cccc([N+](=O)[O-])c3O)c(=O)n2C1c1ccccc1 (stereo not drawn),-1,45,2,30,-4,0,/,/
CN1Cc2cc(C(=O)c3cc(Cl)cc(CSc4ncccn4)c3O)cnc2NC1=O,23,59*,6,68,-7,4,73*,89*
CCOC(=O)c1ccc(N=c2sc(C(=O)OC)cc(=O)n2-c2ccc(C(=O)OCC)cc2)cc1,24,83*,-1,69,-4,2,-6,/
Oc1ccc(C[C@H]2CNCCN2CCc2cc(C(F)(F)F)cc(C(F)(F)F)c2)cc1,-19,58*,4,53,-3,2,12,/
C=C1C(=O)O[C@@]23[C@H]1CC[C@@H](C)[C@@H]2CC[C@@]1(C)O[C@@H]31,-3,71*,/,17,/,/,33,18
Cc1cccc(N2CCN(S(=O)(=O)c3ccc4c(c3)n(C)c(=O)c(=O)n4C)CC2C)c1 (stereo not drawn),-4,68*,-13,4,-2,2,-24,/
